According to the supplement of paper PMC4723716:

Test system: Plasmodium falciparum NF54 gametocytes
Assay: viability index relative to DMSO control (fraction); higher = less gametocyte killing
Conditions: 12.5 µM, incubation time: 72 h
Outline: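 The viability index was calculated as the gametocyte particle count over the plate mean of solvent-only wells. For this, P. falciparum NF54 gametocytes of every stage (I–V) were held with compound at 12.5 µM for 72 hr at 37°C under low oxygen in 384-well plates. MitoTracker Red CMXRos staining for 20 min was followed by transfer of 5 µl into 40 µl of 500 nM dye in serum-free medium, with three fields imaged after 30 min.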

[1] = gametocyte stage: Stage I viability index
[2] = gametocyte stage: Stage II viability index
[3] = gametocyte stage: Stage III viability index
[4] = gametocyte stage: Stage IV viability index
[5] = gametocyte stage: Stage V viability index

Structure (SMILES)	viability index [1]	viability index [2]	viability index [3]	viability index [4]	viability index [5]
Cc1ccc(Cl)cc1N1CCN(CCCNC(=O)C2CCN(c3nc4ccccc4[nH]3)CC2)CC1	0.158	0.517	0.628	0.426	0.407
CSc1ccccc1C(=O)Nc1nc(-c2ccccn2)cs1	0.242	0.181	0.321	0.362	0.132
O=C(Nc1ccccc1O)c1ccc(-c2ccc(Cl)cc2Cl)o1	0.0166	0.0976	0.6	0.653	0.736
CN1C=C(c2ccc3ccccc3n2)C(c2c[nH]c3ccccc23)c2ccccc21 (stereo not given)	0.178	0.0874	0.273	0.294	0.351
Cc1ccc(Nc2nc(N)c3ccccc3n2)cc1Cl	0.0341	0.49	0.695	0.753	0.481
COc1ccc(-c2nc(N3CCN(C(=O)C4CCCCC4)CC3)c3c4c(sc3n2)CCCC4)cc1	1.05	0.922	1.06	0.915	0.779
COc1ccc(NC(=O)C2c3ccccc3C(=O)N(CC(C)C)C2c2cccs2)cc1 (stereo not given)	0.0343	0.0087	0.0354	0.216	0.0549
Cc1ccc(F)cc1NC(=O)c1cc(Cl)ccc1Nc1ccccc1	0.441	0.395	0.332	0.522	0.753
COc1ccc(C=C2SC(=N)N(c3ccccc3OC)C2=O)cc1	0.642	0.916	0.942	0.769	0.923
Nc1ccc(-c2nc3cc(Oc4ccc(Oc5ccc6[nH]c(-c7ccc(N)cc7)nc6c5)cc4)ccc3[nH]2)cc1	0.000874	0.0108	0.0271	0.0253	0
Cc1ccc(Nc2nc(NCCO)c3ccccc3n2)cc1C	0.0641	0.32	0.584	0.796	0.659
Cn1c(=O)c2cc(C(=O)NCCCN3CCCCCC3)sc2c2ccccc21	1.01	0.857	0.926	0.957	0.725
COc1ccc(C2c3ccc4ccccc4c3Oc3ncn(CCCn4ccnc4)c(=N)c32)cc1OC (stereo not given)	0.0122	0.231	0.441	0.547	0.429
CNCCCNc1ccnc2cc(Cl)ccc12	0.0398	0.291	0.704	0.875	0.747
CCOC(=O)c1cnc2ccc(Cl)cc2c1NCCCN(C)C	0.309	0.59	0.989	1.03	0.844
CCCCOC(=O)c1ccc(Nc2cc(C)nc3ccc(OC)cc23)cc1	0.0647	0.156	0.545	0.411	0.325
COc1ccc2nc(C)cc(Nc3ccc(Cl)cc3)c2c1	0.243	0.525	0.994	1.05	0.692
Cc1ccc(S(=O)(=O)c2c(COC(=O)c3cccc(C)c3)c(-c3ccccc3)nn2C)cc1	0.982	0.881	0.943	0.769	0.922
CCOC(=O)c1cn(CC)c2cc(N3CCCCC3)c(F)cc2c1=O	0.592	0.9	0.81	0.769	0.791
CCOc1c(Cl)cc(CNCC(O)c2ccccc2)cc1OC (stereo not given)	0.231	0.272	0.793	0.918	0.714

Structure (SMILES)	viability index [1]	viability index [2]	viability index [3]	viability index [4]	viability index [5]
COc1cc2c(cc1OC)C1=NNC(=O)C1=NC(C)(C)C2	0.00884	0.0058	0.0707	0.109	0.011
CC(C)(C)CC(C)(C)NCC(O)COc1ccc(Cl)cc1Cl (stereo not given)	0.0309	0.0309	0.0665	0.188	0.11
CCN(Cc1ccccc1)C1CCN(Cc2cc(Br)ccc2O)CC1	0.0376	0.132	0.573	0.617	0.659
Oc1c2c(nc3cc(-c4ccccc4)nn13)CCCC2	1.07	0.786	1.07	0.878	0.879
CCn1c2c(c(=N)c3c1CCC3)CCCC2	0.441	0.795	0.957	0.962	0.701
COc1cccc(C=Cc2nc(=O)c3ccccc3o2)c1OC	0.751	0.717	0.809	0.948	0.967
CCOC(=O)c1c(C)n(-c2ccccc2)c2ccc(OC(=O)c3cc(OC)c(OC)c(OC)c3)cc12	1.05	0.724	0.947	0.987	1.05
O=C(Nc1ccc(Cl)cc1)N1CCN(c2ccc3nncn3n2)CC1	0.865	1.02	1.15	1.14	1.11
O=C(Nc1cccc(C2=NCCN2)c1)Nc1cccc(C2=NCCN2)c1	0.565	0.718	0.773	0.908	0.818
Cc1cc(N(C)C)nc(Nc2ccc(NC(=O)Nc3ccccc3)cc2)n1	0.00262	0.0266	0.138	0.0285	0
COc1cc(SC)ccc1C(=O)N1CCCC(C)C1 (stereo not given)	0.982	0.96	1.17	1.16	1.18
CCCCCCc1cc2cc(-c3csc(C=Cc4ccccc4)n3)c(=O)oc2cc1O	0.309	0.313	0.621	0.797	0.636
CCOc1cc(Cl)c(C(C)NC(=O)c2cccc(OC)c2)cc1OCC (stereo not given)	0.0343	0.121	0.143	0.298	0.231
N=c1c2ccccc2nnn1-c1cccc(C(F)(F)F)c1	0.988	0.714	1.02	0.785	0.87
Oc1ccc(Cl)cc1CNc1nc2ccccc2[nH]1	0.0751	0.545	0.822	0.891	0.736
Cc1sc(NC(=O)c2ccco2)c(C(c2cccnc2)N2CCC(Cc3ccccc3)CC2)c1C (stereo not given)	0.00962	0.0408	0.261	0.418	0.351
Cc1cc(Nc2ccc(Cl)cc2)n2nc(C(F)(F)F)nc2n1	0.957	0.975	1.03	0.97	1
Cc1ccc(C(=O)c2oc3ccc4c(C)cc(=O)oc4c3c2C)cc1	1.1	0.932	0.905	1.04	1.08
COc1ccccc1N1C(=N)SC(=Cc2ccc(OCc3ccccc3F)cc2)C1=O	0.669	0.654	0.661	0.563	0.403
COc1ccc(CCn2c(=N)c(C(=O)NCc3cccnc3)cc3c(=O)n4cccc(C)c4nc32)cc1	0.076	0.611	0.917	0.937	1.09

Structure (SMILES)	viability index [1]	viability index [2]	viability index [3]	viability index [4]	viability index [5]
CC(C)(C)c1ccc(O)c(CNC2CCCCC2)c1	0.256	0.329	0.482	0.571	0.462
COc1ccc(-c2nonc2NC(=O)c2cccc(Cl)c2)cc1OC	0.27	0.207	0.505	0.684	0.187
COc1ccc2c(=O)cc(C(Cl)(Cl)Cl)oc2c1	0.0166	0.146	0.512	0.623	0.56
COc1cc2c3cc1Oc1c(OC)c(OC)cc4c1C(Cc1ccc(O)c(c1)Oc1ccc(cc1)CC3N(C)CC2)N(C)CC4 (stereo not given)	0.25	0.465	0.592	0.528	0.468
CCCCNc1nc(NC(C)(C)C)nc(NC(C)(C)C)n1	0.0157	0.0425	0.223	0.117	0.0649
Cc1ccnc(NC(c2cccc(OCc3ccccc3)c2)c2ccc3cccnc3c2O)c1 (stereo not given)	0.0271	0.015	0.0204	0.00316	0
COc1ccc(C(=O)C2CC2c2ccc(Cl)cc2)cc1 (stereo not given)	1.01	0.968	1.03	0.93	0.558
CCOc1cc(Cl)c(C(C)NC(=O)c2ccccc2)cc1OCC (stereo not given)	0.728	0.781	0.819	1.03	0.901
COc1cccc(Nc2nc(NCCO)c3ccccc3n2)c1	0.134	0.581	0.728	0.854	0.538
Oc1ccccc1CN1CCN(C(c2ccccc2)c2ccccc2)CC1	0.0221	0.102	0.437	0.535	0.615
COc1ccc(C(=O)NC(c2ccc(Cl)cc2Cl)c2cc(Cl)c3cccnc3c2O)cc1 (stereo not given)	0.0262	0.0341	0.0814	0.136	0.0779
Cn1c(C(=O)c2cccc3ccccc23)nc2ccccc21	0.681	0.95	1.14	1.01	0.74
COc1ccc(C(=O)Nc2ccc3nc(N4CCCCC4)cc(C)c3c2)cc1OC	0.275	0.58	0.95	0.9	0.989
CCCc1c(CC)c(=N)c2ccccc2n1C	0.815	0.952	1.09	0.951	1.1
Cc1ccc(C2CC(C(F)(F)F)n3nc(C(=O)N4CCN(C(c5ccccc5)c5ccccc5)CC4)cc3N2)cc1 (stereo not given)	0.576	0.645	0.944	0.804	0.922
CN1CCN(c2ncnc3c2[nH]c2ccc(Cl)cc23)CC1	0.263	0.577	0.92	1.04	0.935
CC(O)(c1ccc(Cl)cc1)C(CN1CCCCC1)c1ccccc1 (stereo not given)	0.115	0.32	0.809	0.818	0.802
Clc1ccc2[nH]c3c(NCCCN4CCOCC4)ncnc3c2c1	0.0298	0.444	0.979	0.918	0.813
Cc1cc(NC(=O)C2c3ccccc3C(=O)N(CC(C)C)C2c2cccs2)no1 (stereo not given)	0.0387	0.0193	0.0636	0.188	0.0879
COc1ccc(C(C)=O)cc1N1C(=O)C2C(C1=O)C1(c3ccccc3)C(=O)C2(c2ccccc2)C(c2ccc(C)cc2)=C1c1ccc(C)cc1 (stereo not given)	1.04	0.933	1.01	0.824	0.923
